A selection: hits, their analogues and other compounds. The true share with any hit is near 3.5%.
Mtb FBA inh – Mtb FBA enzyme inhibitors, primary screen, biochemical, fluorescence, strain H37Rv | Fructose-bisphosphate aldolase (Mycobacterium tuberculosis (strain ATCC 25618 / H37Rv)), … | purified M. tuberculosis FBA, fluorescence read-out | inhibition, % at 1 µM | 360,000 tested, 2.3% active;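 note: 0% = vehicle and 100% = reference inhibitor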
Target sequence (P9WQA3 whole entry, looked up): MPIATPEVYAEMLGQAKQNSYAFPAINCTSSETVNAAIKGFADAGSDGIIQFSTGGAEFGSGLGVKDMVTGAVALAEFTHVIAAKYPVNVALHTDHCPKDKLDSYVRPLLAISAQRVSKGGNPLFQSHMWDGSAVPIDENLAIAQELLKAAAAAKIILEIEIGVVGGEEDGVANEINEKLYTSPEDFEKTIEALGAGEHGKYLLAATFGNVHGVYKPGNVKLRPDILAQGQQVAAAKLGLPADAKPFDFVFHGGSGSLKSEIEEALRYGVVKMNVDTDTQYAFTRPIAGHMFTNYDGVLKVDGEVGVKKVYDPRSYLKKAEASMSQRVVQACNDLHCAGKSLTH
FadD28 binding – inhibitors of FadD28 bisubstrate probe binding, primary screen, biochemical, fluorescence polarization, single point | Mycobacterium tuberculosis FadD28 fatty-acid-AMP ligase | inhibition, % at 12.5 µM | 360,000 tested, 0.22% active | AID 588549, 2011; in the data active = inhibition above about 8.5%, passing the limit was not always enough
Mtb hypoxia rep – PubChem AID 1159583; M. tuberculosis hypoxia-regulated fluorescent reporter, fluorescence; fluorescence inhibition, % (test concentration not listed); 300,000 tested, 0.1% active; in the data active = fluorescence inhibition mostly above about 23%, no sharp cut-off; inactive = mostly below about 17%
Mtb UGM inh – M. tuberculosis UGM enzyme inhibitors, primary screen, biochemical, fluorescence polarization, single point | UDP-galactopyranose mutase (Mycobacterium tuberculosis (strain ATCC 25618 / H37Rv)), … | purified UGM, fluorescence polarization probe displacement | inhibition, % at 10 µM | 320,000 tested, 0.06% active | AID 504406, 2011; in the data active = inhibition above about 10%, passing the limit was not always enough
GDH-TPI counter-1 – GDH-TPI coupling enzyme inhibitors, primary screen, artefact control for M. tuberculosis FBA inhibitor project, biochemical, absorbance, full deck; GDH-TPI coupled enzyme counterscreen, NADH absorbance; inhibition, % at 4.8 µM; 360,000 tested, 1.2% active; in the data active = inhibition above about 30%;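 note: 0% = DMSO wells and 100% = wells lacking the enzyme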
Rv3671c protease – Rv3671c serine protease inhibitors, primary screen, biochemical, fluorescence polarization, M. tuberculosis H37Rv; P9WHR9; inhibition, % at 5.96 µM; 320,000 tested, 0.048% active; AID 2606, 2010; in the data active = inhibition above about 38%;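 note: extracellular domain of Rv3671c used as enzyme; 0% = enzyme with DMSO and 100% = no enzyme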
Mtb FBA inh conf – M. tuberculosis aldolase blockers, biochemical, fluorescence, strain H37Rv, confirmation; shares compounds with Mtb FBA inh; purified M. tuberculosis FBA, fluorescence read-out; inhibition, % at 1 µM; 5,600 tested, 78% active;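 note: 0% = vehicle wells and 100% = reference inhibitor wells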
GDH-TPI counter-2 – GDH-TPI coupling enzyme inhibitors, artefact control for M. tuberculosis FBA inhibitor project, biochemical, fluorescence, high throughput. shares compounds with Mtb FBA inh. 5,600 tested, 81% active. GDH-TPI coupled enzyme counterscreen. inhibition, % at 1 µM; in the data active = inhibition above about 10%
GDH-TPI DR – GDH-TPI coupling enzyme inhibitors, dose response, artefact control for M. tuberculosis FBA inhibitor project, biochemical, fluorescence, IC50. shares compounds with Mtb FBA inh. GDH-TPI coupled enzyme assay, artifact counterscreen. IC50, µM. 170 tested, 79% active. AID 652145, 2013; call rule not given here
An asterisk follows results filed as active; nt = no result shown; + = active, no number. Cut-off read from the data, not from the text of the source, unless noted: active = inhibition above about 27%; inactive = the rest.

SMILES	Mtb FBA inh	FadD28 binding	Mtb hypoxia rep	Mtb UGM inh	GDH-TPI counter-1	Rv3671c protease	Mtb FBA inh conf	GDH-TPI counter-2	others
CCS(=O)(=O)Nc1ccc(C2=NN(S(=O)(=O)CC)C(c3cccs3)C2)cc1 (centres undefined)	49*	-2	8	0	15	1	147*	130*
Cc1cccc(NC(=O)CCC(=O)NN=Cc2cccnc2)c1	nt	nt	2	nt	nt	nt	nt	nt
CC1OC(OC2C(O)C(C)OC(OC(=O)[C@]34CCC(C)(C)CC3C3=CCC5[C@@]6(C)CC(O)C(OC7OC(CO)C(O)C(O)C7O)[C@@](C)(C(=O)O)C6CC[C@@]5(C)[C@]3(CO)CC4)C2OC2OC(C)C(OC3OCC(OC4OC(CO)C(O)C(O)C4O)C(O)C3O)C(O)C2O)C(O)C(O)C1O (some centres undefined)	nt	nt	17	nt	nt	nt	nt	nt
Cc1ccc(C2Nc3ccc4ccccc4c3C3=C2C(=O)CC(C)(C)C3)o1 (centres undefined)	15	1	5	-1	11	-9	nt	nt
CC(C)OCCCNC(=O)c1cc(-c2cccs2)nc2ccccc12	93*	-4	3	4	17	0	88*	83*
CCS(=O)(=O)c1nc(S(=O)(=O)c2ccc(C)cc2)c(NCCCN2CCCC2=O)s1	3	-2	10	1	8	3	nt	nt
COc1ccc(-c2nc3ccc(N4CCN(C)CC4)cc3c(=O)[nH]2)cc1	32*	-2	1	1	18	0	3	3
COc1ccc2[nH]c(C(=O)NCCCN3CCCC3=O)c(C)c2c1	58*	0	5	-6	-1	3	-5	-2
O=C(O)CCn1c(-c2ccccc2)cc2ccccc21	58*	-3	-8	-2	-5	5	25	16*
CC(=NNC(=O)CSc1nc2ccccc2c(=O)n1-c1ccccc1C)c1cccs1	nt	nt	2	nt	nt	nt	nt	nt
CC(=O)NCCNc1nc2cc(-c3ccc4c(ccn4C)c3)sc2c(=O)n1C	33*	-3	nt	nt	11	nt	78*	83*
CCC(=O)N(Cc1ccco1)Cc1cc2cc3c(cc2[nH]c1=O)OCO3	40*	0	7	7	11	-2	+	152*
O=C1NC(=O)C(=Cc2ccccc2Oc2ccc(Cl)cc2)S1	nt	nt	0	nt	nt	nt	nt	nt
CCOC(=O)c1cnn2c(C(F)(F)F)cc(-c3ccco3)nc12	53*	-3	nt	2	21	-4	+	160*
CC(C)[C@H](NC(=O)C1CC(=O)N(c2ccc3c(c2)OCCO3)C1)C(=O)NC1CCCC1 (some centres undefined)	96*	-1	8	2	-3	-11	+	+
COc1ccc(C=NNC(=S)SC)cc1OC	nt	nt	5	nt	nt	nt	nt	nt
CC(Oc1cc(Cl)ccc1Cl)C(=O)NN=Cc1ccnn1C (centres undefined)	nt	nt	0	nt	nt	nt	nt	nt
Cc1cc(C(=O)NCc2ccc(S(N)(=O)=O)cc2)cs1	0	-1	3	-3	-10	-1	nt	nt
CCCCn1c(NC(=O)c2ccco2)c(C(=O)OCC)c2nc3ccccc3nc21	80*	-6	-7	0	25	-207	2	1
COc1ccc2c(c1)cc(C(=O)N[C@@H](CCSC)C(=O)N1CCC(C(=O)O)CC1)n2C	64*	-4	11	-1	-7	-3	0	-1
Nc1c(Cl)c(Cl)nc(C(=O)NN=Cc2ccco2)c1Cl	nt	nt	1	nt	nt	nt	nt	nt
CCNC(=O)CC(C)=NNC(=O)C(=O)Nc1ccc(CC)cc1	nt	nt	-2	nt	nt	nt	nt	nt
Cc1ccc(S(=O)(=O)CC(=O)c2ccccc2)cc1	0	-3	nt	-2	5	2	nt	nt
COc1ccc(-c2ccc(C(=O)NCc3ccncc3)c3occc23)c(C)c1	111*	-22	nt	nt	-8	nt	+	+
COCCNC(=S)NN=Cc1ccc2c(c1)OCCO2	nt	nt	10	nt	nt	nt	nt	nt
SMILES	Mtb FBA inh	FadD28 binding	Mtb hypoxia rep	Mtb UGM inh	GDH-TPI counter-1	Rv3671c protease	Mtb FBA inh conf	GDH-TPI counter-2	others
CC(O)C1CCC2C3CCC4CC(O)CC[C@]4(C)C3C(=O)C[C@]12C (some centres undefined)	nt	nt	-2	nt	nt	nt	nt	nt
COc1ccccc1/C=C/C=Nn1c(-c2ccccc2)n[nH]c1=S	nt	nt	12	nt	nt	nt	nt	nt
Cc1ccc(C(=O)Nc2ccc3nccnc3c2)cc1	37*	-1	nt	-1	12	1	44*	36*
O=C(COc1ccc2c3c(c(=O)oc2c1)CCCC3)NCCN1CCOCC1	48*	-1	-2	-1	15	-11	-1	-2
Nc1ccccc1C(=O)NCc1ccc(F)cc1	77*	-3	0	1	10	7	nt	+
CN(CC(=O)Nc1cccc(F)c1)C(=O)c1cc(-c2ccco2)nc2ccccc12	75*	0	5	-1	11	1	+	170*
O=C1CCCN1CCCNc1nc2c(S(=O)(=O)c3ccccc3)nnn2c2ccc(Cl)cc12	41*	-3	10	-2	-1	-7	1	-2
CC1Oc2ccccc2C=C1C1C(=C(O)c2ccccc2)C(=O)C(=O)N1CCCN(C)C (centres undefined)	nt	nt	11	nt	nt	nt	nt	nt
O=C1C2C(c3ccc(Cl)cc3)N3C(=O)N(c4cccc(Br)c4)C(=O)[C@@]3(Cc3ccc(Cl)cc3)C2C(=O)N1C1CCCCC1 (some centres undefined)	nt	nt	-6	nt	nt	nt	nt	nt
C/C(=N\NC(=O)c1cc(-c2ccc(C)s2)nc2ccccc12)c1cccnc1	62*	-7	nt	0	11	nt	136*	111*
O=C(CN1C(=O)/C(=C\c2ccccc2Br)Oc2ccccc21)NCCCN1CCOCC1	41*	-15	-3	-1	18	-3	58*	53*
CCOc1ccc(-c2nnc(-c3cccs3)o2)cc1	75*	0	12	-1	8	-3	54*	46*
COc1ccc(C(=O)C(C=NO)=NNc2ccc(F)cc2)cc1	nt	nt	2	nt	nt	nt	nt	nt
O=C(NCc1ccco1)c1cc(-c2cccs2)nc2ccccc12	79*	-7	-1	2	17	-21	9	-5

Compound activity as filed in PubChem.
